NPC1 prom act: activates the NPC1 promoter; actives 2.4% (n = 320,000); AID 485313; Huh7 NPC1 promoter luciferase reporter, 24 h; Potency, µM (titrated, usually from 9.22 µM), usual class: activators; further: nearly all actives have a fitted effect of over 60% in size
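In 1536-well qHTS, Huh7 cells harboring an NPC1 promoter–luciferase construct received compound for 24 h; activation was quantified by luminescence following luciferase reagent addition.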
Rab9 prom act: activates the Rab9 promoter; Potency, µM (highest dose often 9.22 µM), usual class: activators; Huh7 Rab9 promoter-luciferase reporter, luminescence, 24 h; actives 2.8% (n = 320,000); further: nearly all actives have a fitted effect of over 60% in size
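Huh7 reporter line, Rab9 promoter upstream of luciferase. Compound exposure 24 h at 37 °C in reduced-serum medium with 10% FBS. Read-out: luminescence.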
FLuc modulator: inhibits or activates purified firefly luciferase, miR-21 counter-screen. actives 6.9% (n = 360,000). Potency, µM (titrated, usually from 57.5 µM), usual class: inhibitors. P08659. purified FLuc, Km substrates, luminescence inhibition; further: nearly all actives have a fitted effect of over 55% in size
Target sequence (P08659 whole entry, looked up): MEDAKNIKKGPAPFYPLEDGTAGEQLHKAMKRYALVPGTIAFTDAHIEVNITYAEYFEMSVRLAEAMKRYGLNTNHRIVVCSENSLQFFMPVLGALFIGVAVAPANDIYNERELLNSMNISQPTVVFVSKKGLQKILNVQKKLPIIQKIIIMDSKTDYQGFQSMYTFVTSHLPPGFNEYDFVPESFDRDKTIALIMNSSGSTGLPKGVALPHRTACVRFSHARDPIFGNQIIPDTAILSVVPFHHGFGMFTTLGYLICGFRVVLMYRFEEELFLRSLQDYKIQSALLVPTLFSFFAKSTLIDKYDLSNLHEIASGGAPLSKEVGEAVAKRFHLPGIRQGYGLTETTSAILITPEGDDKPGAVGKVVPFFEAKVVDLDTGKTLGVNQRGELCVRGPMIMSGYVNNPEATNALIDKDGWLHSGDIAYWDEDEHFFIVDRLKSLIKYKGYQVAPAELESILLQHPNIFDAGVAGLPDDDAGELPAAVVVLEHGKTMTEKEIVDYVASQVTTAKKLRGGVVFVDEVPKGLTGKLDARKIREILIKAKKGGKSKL
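Biochemical qHTS of compounds, final roughly 60 µM downward over six points, against 10 nM purified firefly luciferase using Km concentrations of substrates (10 uM D-luciferin, 10 uM ATP) in Tris acetate pH 7.5 buffer; luminescence output.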
ELG1 repair inh: inhibitors of ELG1-dependent DNA repair in HEK293T cells. HEK293T ELG1-luciferase reporter, luminescence, 16 h; DNA damage induced by 5-fluorouridine. Potency, µM (highest dose often 46.1 µM), most hits filed as inhibitors. actives 2.3% (n = 330,000). AID 504467; further: nearly all actives have a fitted effect of over 55% in size
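HEK293T cells expressing luciferase-tagged ELG1 (2,000/well) received 5-Fluorouridine plus compound or DMSO for 16 hr at 37 °C. Luciferase was read by ONE-Glo luminescence after 30 min at room temperature.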
ELG1 genotox: inducers of genotoxicity in HEK293T ELG1-luciferase cells. HEK293T ELG1-luciferase reporter, luminescence, 16 h. Potency, µM (top dose mostly 46 µM), usual class: activators. actives 1.3% (n = 330,000). AID 504466; further: nearly all actives have a fitted effect of over 60% in size
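Genotoxic stress is detected as increased luminescence from luciferase-tagged ELG1 in HEK293T cells, measured with ONE-Glo after a 16 hr treatment at 37 °C.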
SMN2 splice enh: increases expression of the SMN2 splice variant; actives 2.8% (n = 210,000); AID 1458; HEK293 SMN2-luciferase splicing reporter, luminescence, 30-36 h; Potency, µM (top dose mostly 46.1 µM), usual class: activators; further: nearly all actives have a fitted effect of over 55% in size
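qHTS luciferase splicing reporter: luminescence rises when SMN2 exon 7 is included in transfected HEK293 cells. Compound exposure lasted 30-36 h at 37C, with 4.5 mM final sodium butyrate as control, followed by a ONE-Glo read.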
Of the large screens only hits and unclear results are named; the others gave an inactive call. In the library only some 9.3% were active in any assay of this set; here they are far more common. The call rests on the fitted dose curve; in most records, active means well fitted curve in the direction sought with a large enough effect; inconclusive means small, poorly fitted or top-dose-only effect, or another doubt; inactive means no such curve, though single readings can be large; an effect the other way counts as inactive or inconclusive.

CC(C)CCCC(C)NC(=O)c1cc(S(=O)(=O)N2CCCCC2)ccc1N1CCOCC1 (centres undefined)	ELG1 repair inh 11µM (no result: SMN2 splice enh)
O=C(COC(=O)Cc1ccccc1F)Nc1ccc(SC(F)F)cc1	FLuc modulator 13µM, SMN2 splice enh inconclusive
CC(=O)N1CCc2c(sc3c2c(=O)n(CCc2ccccc2)c(=O)n3Cc2ccc(Cl)cc2)C1	none (no result: NPC1 prom act, Rab9 prom act, ELG1 repair inh, ELG1 genotox)
O=C(O)CN1C(=O)/C(=C/c2ccc(SCc3ccccc3)o2)SC1=S	FLuc modulator 19µM
CC(=O)NC1=NC(=O)/C(=C/c2cn(C(C)=O)nc2-c2ccccc2)S1	ELG1 repair inh 21µM
COc1ccc(C(=O)OCC(=O)Nc2ccc(OC)c(S(=O)(=O)N3CCCCC3)c2)cc1[N+](=O)[O-]	none (no result: SMN2 splice enh)
CCC(=O)n1nc(-c2ccco2)nc1SCc1ccccc1	FLuc modulator 15µM, ELG1 repair inh inconclusive, ELG1 genotox inconclusive, SMN2 splice enh inconclusive
C=CCn1c(SCC(=O)Nc2cc(C)on2)nnc1-c1ccccc1F	none (no result: NPC1 prom act, Rab9 prom act, FLuc modulator, SMN2 splice enh)
CCCc1nc2sc3ccccc3c(=O)c2c(=O)n1Cc1ccc(OC)cc1	FLuc modulator inconclusive, ELG1 repair inh 23µM (no result: SMN2 splice enh)
O=c1cc(N2CCCCC2)c2ccccc2o1	none (no result: SMN2 splice enh)
CC1CCCN(CCCNC(=O)c2cn(C)c3ccc(S(=O)(=O)N(C)C4CCCCC4)cc3c2=O)C1 (centres undefined)	none
Cc1ccc2c(c1)[C@@H]1CN(C)CC[C@@H]1N2S(=O)(=O)c1ccc(F)cc1	none
Cc1cccc(C(=O)Nc2ccc(-c3nc4cc(C(C)C)ccc4o3)cc2)c1	FLuc modulator inconclusive (no result: NPC1 prom act, Rab9 prom act, ELG1 repair inh, ELG1 genotox)
Oc1ccc(/C=N/Nc2ccccc2)cc1	none
COC(=O)CN=Cc1c(C)[nH]n(-c2ccccc2)c1=O	none
O=C(CC1CCCCC1)NCCOc1ccccc1	ELG1 repair inh inconclusive
O=C(Oc1ccc(-c2cnc3ccccc3n2)cc1)c1cccc([N+](=O)[O-])c1	NPC1 prom act inconclusive, Rab9 prom act inconclusive, FLuc modulator inconclusive, ELG1 repair inh inconclusive, ELG1 genotox 7.31µM, SMN2 splice enh 31.6µM
COc1cccc(NS(=O)(=O)c2ccc3[nH]cc(C(=O)NCCC(C)C)c(=O)c3c2)c1	ELG1 repair inh 18µM
O=C(Nc1ccc2oc(-c3cc(Br)ccc3Cl)nc2c1)c1ccc2ccccc2c1	none (no result: NPC1 prom act, Rab9 prom act, ELG1 repair inh, ELG1 genotox)
COc1ccc(C(C(=O)NCC2CCCO2)N(C(=O)CNC(=O)c2cccs2)c2ccccc2C)cc1OC (centres undefined)	none
O=C(COc1ccc(Br)cc1Cl)c1ccc[nH]1	NPC1 prom act inconclusive, Rab9 prom act 4µM, FLuc modulator 19µM, ELG1 repair inh inconclusive, SMN2 splice enh inconclusive
C=C(C)COc1ccc2c(C)c(CC(=O)OC)c(=O)oc2c1C	NPC1 prom act inconclusive, Rab9 prom act inconclusive, FLuc modulator 9.5µM, ELG1 repair inh inconclusive, ELG1 genotox 9.2µM
Cc1ccc(N2C(=O)c3ccccc3C2C(=O)c2cc(C)ccc2O)cc1 (centres undefined)	FLuc modulator inconclusive, ELG1 repair inh inconclusive, SMN2 splice enh 13µM
CNC(=O)c1cc2c(s1)CCCCCC2	FLuc modulator 13µM, ELG1 repair inh inconclusive
Cc1ccccc1OCC(=O)OCC(=O)c1ccc(OC(=O)c2ccccc2)cc1	none
CC(C)(C)NC[C@H](O)c1ccc(O)c(CO)c1	none (no result: NPC1 prom act, Rab9 prom act, FLuc modulator, ELG1 repair inh, ELG1 genotox)
Nc1nc(SCC(=O)c2cc(F)ccc2F)n[nH]1	none
Cc1nc2ccc(C(=O)OCc3ccccc3Br)cc2nc1C	NPC1 prom act 3.2µM, Rab9 prom act 1.1µM, FLuc modulator 12µM, ELG1 repair inh inconclusive, ELG1 genotox inconclusive
CCOc1ccc(NC(=O)c2ccc(NCC(=O)N3CCCCCC3)cc2)cc1	FLuc modulator 10.7µM, ELG1 repair inh inconclusive
CC(C)(C)N1CC2(c3ccccc3)CN(C(C)(C)C)CC(c3ccccc3)(C1)C2=O	none
Cc1ccc(NC(=O)c2ccc(OC(=O)C(C)Oc3ccc(Cl)cc3C)cc2)cc1 (centres undefined)	NPC1 prom act 4.47µM, Rab9 prom act 1.78µM, ELG1 repair inh inconclusive, ELG1 genotox inconclusive, SMN2 splice enh 8.91µM
COc1ccc(-c2cc(-c3ccccc3O)[nH]n2)cc1	NPC1 prom act 1.8µM, Rab9 prom act 3.2µM, FLuc modulator 0.85µM, ELG1 repair inh inconclusive, ELG1 genotox inconclusive (no result: SMN2 splice enh)
Cc1ncc([N+](=O)[O-])n1Cc1ccccc1F	none
COc1ccc(-c2nc3ccccc3o2)cc1OC	NPC1 prom act inconclusive, FLuc modulator 11µM, ELG1 repair inh inconclusive, ELG1 genotox inconclusive (no result: SMN2 splice enh)
Cc1cc(C)c(C#N)c(SCc2ccc(F)cc2)n1	Rab9 prom act inconclusive
c1ccc(-c2ccc(CNC3CC3)cc2)cc1	Rab9 prom act inconclusive, FLuc modulator inconclusive (no result: SMN2 splice enh)
Cc1ccc2oc(-c3ccc(NC(=O)c4ccc5c(c4)OCO5)cc3)nc2c1	FLuc modulator inconclusive, ELG1 repair inh inconclusive
Cn1cc(CCC(=O)N2CCCC(Nc3ccc(F)cc3)C2)cn1 (centres undefined)	none (no result: SMN2 splice enh)
COc1ccccc1C(=O)Nc1ccc2c(c1)nc1n2CCSC1	NPC1 prom act inconclusive, Rab9 prom act 1.78µM, FLuc modulator 3.01µM, ELG1 repair inh inconclusive, ELG1 genotox inconclusive, SMN2 splice enh 22.4µM
CN=C1S/C(=C/c2cn(CC(=O)OC)c3ccccc23)C(=O)N1C	FLuc modulator 19µM (no result: SMN2 splice enh)
CN(C)c1ccc(CNc2ccc3c(c2)ncn3C(C)(C)C)cc1	FLuc modulator 8.5µM (no result: SMN2 splice enh)
c1csc(CSc2nc3ccccc3s2)c1	NPC1 prom act inconclusive, Rab9 prom act 3.5µM, FLuc modulator 4.8µM, ELG1 repair inh inconclusive, ELG1 genotox 15µM, SMN2 splice enh inconclusive
COc1ccc(OCCNC(=O)/C=C/c2ccccc2)cc1	none
NC(=O)CN(C/C=C/c1ccccc1)C/C=C/c1ccccc1	none (no result: SMN2 splice enh)
CCOC(=O)C(C)On1c(-c2ccc(Cl)cc2)nc2ccc([N+](=O)[O-])cc21 (centres undefined)	FLuc modulator 15µM, ELG1 repair inh inconclusive
CN(C)S(=O)(=O)c1ccc2nnn(OCC(=O)NC3CCS(=O)(=O)C3)c2c1 (centres undefined)	none (no result: FLuc modulator, SMN2 splice enh)
Cc1nc(C)c(-c2csc(Nc3ncccc3C)n2)s1	NPC1 prom act 2.5µM, Rab9 prom act 1.3µM, FLuc modulator 6.7µM, ELG1 repair inh inconclusive, ELG1 genotox inconclusive (no result: SMN2 splice enh)
Cc1ccc(NC(=O)c2ccc(Nc3c([N+](=O)[O-])cc([N+](=O)[O-])cc3[N+](=O)[O-])cc2)cc1	FLuc modulator inconclusive, ELG1 repair inh 7.31µM
COc1cc(NC(=O)C(C)Oc2ccccc2)cc(OC)c1 (centres undefined)	none
CCSc1nnc(NC(=O)c2ccc3ccccc3n2)s1	NPC1 prom act inconclusive, Rab9 prom act inconclusive, FLuc modulator 12µM, ELG1 repair inh inconclusive, ELG1 genotox inconclusive, SMN2 splice enh 14µM
